# High-throughput results (PubChem BioAssay)
# An excerpt weighted towards active compounds, which were near 5.9% of everything screened.
# ATXN2 expr inh: inhibitors of ATXN2 expression | AID 1745845 | Potency, µM (highest dose often 57 µM), hits mostly inhibitors | 360,000 tested, 0.72% active | HEK-293 ATXN2-luciferase reporter, luminescence, 24 h; note: nearly all actives have a fitted effect of over 55% in size
#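 ATXN2-luciferase reporter cells (luciferase flanked by upstream and downstream ATXN2 gene portions) were treated 24 h at 37 °C with compounds at up to 57 uM. SteadyGlo luminescence gave expression; GF-AFC fluorescence gave viability.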
# KB-V1 cytotox: KB-V1 MDR subline cytotoxicity; KB-V1 MDR cells viability, CellTiter-Glo, 72 h; Potency, µM (titrated, usually from 46.1 µM), actives largely listed as cytotoxic; 400,000 tested, 3.4% active; note: nearly all actives have a fitted effect of over 60% in size
#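 Cytotoxicity toward P-gp-expressing KB-V1 cells was determined as loss of CellTiter-Glo luminescence after 72 h at 37 degrees C. Compounds were tested in quantitative HTS format across a concentration range, with curves fitted to normalized data.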
# ATXN viability: viability counter-screen for ATXN expression inhibitors; S2 cells (HEK-293 line with an ATXN2-luciferase reporter) viability, CellTiter-Fluor protease fluorescence, 24 h; 400,000 tested, 0.49% active; Potency, µM (series often up to 56.7 µM), most hits filed as cytotoxic; note: nearly all actives have a fitted effect of over 40% in size
# HepG2 tox: kills HepG2 cells in TGF-b inhibitor counter-screen. HepG2 CAGA-GFP viability, ATP luminescence, 18 h. Potency, µM (doses to about 46.1 µM), usual class: cytotoxic. 410,000 tested, 0.76% active. AID 588856
#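 HepG2 CAGA-GFP cells (1000/well, DMEM with 1% FBS) received compound, then TGF-beta at 500 pg/mL final, and were incubated 18 hours at 37 degrees C. Viability was read by CellTiter-Glo luminescence. Media-only wells were set as complete cell-killing and DMSO as no toxicity.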
# KB-3-1 tox: KB-3-1 parental cell cytotoxicity; KB-3-1 viability, CellTiter-Glo ATP luminescence, 72 h; Potency, µM (doses to about 46.1 µM), hits mostly cytotoxic; 400,000 tested, 1.4% active; AID 1347075; note: nearly all actives have a fitted effect of over 60% in size
#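 Luminescent ATP read-out (CellTiter-Glo) measures survival of drug-naive KB-3-1 cells after 72 h compound exposure at 37 °C. Titration series was screened from lowest to highest concentration, with DMSO vehicle plates as background controls.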
# TGFb inhibitor: inhibitors of TGF-b signaling; HepG2 CAGA-GFP TGF-b/SMAD3 reporter, GFP fluorescence, 18 h; TGF-beta stimulated, 500 pg/mL final; Potency, µM (highest dose often 46.1 µM), hits mostly inhibitors; 410,000 tested, 1.2% active; note: nearly all actives have a fitted effect of over 65% in size
#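 Cell-based qHTS in HEPG2 carrying a CAGA-GFP Smad reporter; compounds added before 500 pg/mL final TGF-beta, 18 h incubation at 37 degrees C, GFP fluorescence quantified per cell by imaging cytometry.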
# A number is an active result; - = inactive; ? = inconclusive; . = no result given; ! = repeats disagree. Calls come from the whole dose curve; as a rule, active = well fitted curve in the direction sought with a large enough effect; inconclusive = small, poorly fitted or top-dose-only effect, or another doubt; inactive = no such curve, though single readings can be large; an effect the other way counts as inactive or inconclusive.
SMILES,ATXN2 expr inh,KB-V1 cytotox,ATXN viability,HepG2 tox,KB-3-1 tox,TGFb inhibitor
O=C1C(=O)c2ccc(-c3ccccc3)cc2-c2ccccc21,?,3.7µM,5.6µM,2.5µM,4.1µM,?
CC(C)Oc1ccc(CNC(=O)C(C)n2ccc3cc(S(=O)(=O)N4CCCCCC4)ccc32)cc1 (stereo not given),-,-,-,-,-,-
O=C(Cc1ccccc1)Nc1ccc(NC(=O)c2cccs2)c(Cl)c1,-,21µM,?,-,-,-
CC(C)N1CCN(c2cccc(Nc3nn4c(=O)c5ccccc5nc4s3)c2)CC1,.,-,.,.,-,.
Cc1ccc(N(CC(=O)NCc2ccccc2Cl)S(=O)(=O)c2c(C)noc2C)cc1,-,-,-,-,-,-
CCOC(=O)c1cnc2c(cnn2C)c1Oc1ccc(OC)cc1,-,?,-,-,-,-
COCc1c(C#N)c(NCc2cc(OC)c(OC)c(OC)c2)nc(C)c1[N+](=O)[O-],-,5.17µM,-,-,?,-
COc1ccc(-c2cnc(N)nc2-c2ccc(OCc3ccccc3)cc2O)cc1,-,-,-,-,-,13µM
CCn1c(SCC(=O)Nc2ccc(Cl)cc2)nc2nc3c(cc2c1=O)CCCC3,-,0.517µM,-,-,-,-
Fc1ccc(C(c2nnnn2C2CCCC2)N2CCN(Cc3ccccc3)CC2)cc1 (stereo not given),-,3.7µM,?,-,-,-
Cc1ccc(/C=C2\SC(=S)N(CCCC(=O)Nc3ccc(O)cc3)C2=O)cc1,10µM,-,-,-,-,-
O=C(C[C@H]1C(=O)N(CCc2ccccc2)C[C@@H]1Cc1ccccc1)Nc1ccccc1,-,20.6µM!,?,-,?,11.2µM
CC(=O)c1ccc(N2CCN(S(=O)(=O)c3ccc4c(c3)NC(=O)CC(=O)N4)CC2)cc1,-,-,-,-,-,-
COc1ccccc1CNC(=O)c1ccc(Cn2c(SCc3ccccc3)nc3cccnc32)cc1,-,-,-,-,-,-
O=C1C(CCC(O)c2ccc(F)cc2)C(c2ccc(O)cc2)N1c1ccc(F)cc1 (stereo not given),-,.,.,.,.,.
O=C(NCCN1C(=O)S/C(=C\c2ccc(OC(F)F)cc2)C1=O)C1=COCCO1,-,?,-,-,?,-
O=C(CCSCCc1ccccn1)Nc1c(F)cc(F)cc1Br,-,16µM,-,-,-,-
Oc1c(CN2CCc3ccccc3C2)cc(Cl)c2cccnc12,5.62µM,?,3.98µM,-,?,5.62µM
Cc1cc(C)n(-c2nc(NCCN(C)C)c3c4c(sc3n2)COC(C)(C)C4)n1,?,-,-,-,-,?
CCc1nc2ccc(C(=O)Nc3cccc(NS(C)(=O)=O)c3)cn2c1N(CC)Cc1cccc(Br)c1,28µM,?,?,-,?,?
Cn1c(SCc2ccccc2)nc(C(F)(F)F)cc1=O,-,-,-,-,-,-
C=CC[C@H](CC(=O)NCCO)C(=O)NC[C@H](OC(=O)[C@@H](CC=C)Cc1ccc(F)cc1)c1ccccc1,-,-,-,-,-,-
CCN(c1cc(C)cc(C)c1)S(=O)(=O)c1nnc(NC(=O)C2CCCCC2)s1,.,.,.,-,.,-
CN1CCCc2cc(/C=C/c3ccnc4ccccc34)ccc21,.,?,.,-,?,-
CCN1/C(=C/c2ccc3ccccc3[n+]2CCCS(=O)(=O)[O-])C=Cc2cc(C)ccc21,-,-,18µM,-,-,-
SMILES,ATXN2 expr inh,KB-V1 cytotox,ATXN viability,HepG2 tox,KB-3-1 tox,TGFb inhibitor
CC(Oc1ccccc1F)C(=O)NNC(=O)CC(C)c1ccccc1 (stereo not given),-,-,-,0.89µM,-,-
Cn1ccc2cc(S(=O)(=O)N3CCC(C(=O)NCCc4ccccc4)CC3)ccc21,-,-,-,-,-,-
O=c1[nH]c(/C(Cl)=C/c2c(F)cccc2Cl)nc2cc(Cl)ccc12,-,-,-,-,-,?
CC(/C=N/NC(=O)c1cccc(F)c1)=C\c1ccccc1,-,?,-,-,16µM,-
CCOC(=O)N1CCN(Cc2ccc3c(c2)CN(C(=O)c2ccc4ncccc4c2)CCO3)CC1,.,.,-,.,.,.
COc1ccccc1CCC(=O)Nc1ccc2c(c1)c(=O)n(C)n2Cc1cccc(C(F)(F)F)c1,-,?,?,-,?,-
Cc1ccc(-n2ncc3c(=O)n(CC(=O)N4CCN(C(=O)c5ccco5)CC4)cnc32)cc1,-,12µM,?,-,-,-
Cc1cc(=O)[nH]c2nnc(SCc3ccc(F)cc3)n12,.,.,.,-,.,-
